Inconclusive results are not listed. Active and inactive are the calls of the source. Calls come from the whole dose curve; as a rule, active = well fitted curve in the direction sought with a large enough effect in the repeat runs; inconclusive = weak or mixed curves; inactive = no such curve, though single readings can be large; an effect the other way counts as inactive or inconclusive.
How the values were obtained:
[1] = A CellTox Green Cytotoxicity Assay to monitor cytotoxicity in HEK293 cells - 40 hour (AID 1224871); note: nearly all actives have a fitted effect of over 45% in size
In short: (§1)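 Seeding of HEK293 cells together with cytotoxicity dye preceded a 5 h incubation at 37 C/5% CO2. Test compounds in DMSO were then added and fluorescence monitored across 40 h.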

[2] = qHTS RealTime-Glo MT Cell Viability Assay in HEK293 cells - 16 hour (AID 1224872); note: top concentration of the series differs between compounds; nearly all actives have a fitted effect of over 50% in size
In short: (§2)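 Tox21 10K qHTS, HEK293, 600 cells/well, RealTime-Glo reagent co-dispensed with cells; 5 h preincubation, compound by pintool, 37 C, luminescence at 0–40 h.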

[3] = qHTS RealTime-Glo MT Cell Viability Assay in HepG2 cells - 8 hour (AID 1224873); note: nearly all actives have a fitted effect of over 55% in size
In short: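 HepG2 cells mixed with RealTime-Glo MT reagents (NanoLuc plus cell-permeant prosubstrate) were seeded at 600 cells/well, incubated 5 h at 37 C/5% CO2, then pinned with compounds in DMSO; nonlytic luminescence tracked viability during 40 h treatment.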

[4] = qHTS RealTime-Glo MT Cell Viability Assay in HEK293 cells - 40 hour (AID 1224874); conditions: RealTime-Glo luminescence; max response: stronger effect = lower value; note: nearly all actives have a fitted effect of over 50% in size
In short: (§3)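 Tox21 screen in HEK293 using RealTime-Glo MT chemistry, with cells and reagent co-dispensed. Luminescence proportional to viable cell number was captured at intervals during 40 h compound exposure at 37 C.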

[5] = A CellTox Green Cytotoxicity Assay to monitor cytotoxicity in HEK293 cells - 24 hour (AID 1224875); note: series mostly up to about 77 µM; nearly all actives have a fitted effect of over 45% in size
In short: as §1

[6] = A CellTox Green Cytotoxicity Assay to monitor cytotoxicity in HepG2 cells - 16 hour (AID 1224876); note: nearly all actives have a fitted effect of over 45% in size
In short: (§4)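 Nonlytic assay: viable cells exclude the dye, so fluorescence scales with cell death. HepG2 at 600 cells/well, compounds added after 5 h, signal read across 40 h.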

[7] = qHTS RealTime-Glo MT Cell Viability Assay in HepG2 cells - 32 hour (AID 1224877); note: nearly all actives have a fitted effect of over 55% in size
In short: (§5)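 Cells + NanoLuc/prosubstrate dispensed (600 cells/well) → 5 h at 37 C/5% CO2 → compounds in DMSO transferred → 40 h incubation at 37 C, luminescence read at 0, 8, 16, 24, 32, 40 h.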

[8] = A CellTox Green Cytotoxicity Assay to monitor cytotoxicity in HepG2 cells - 24 hour (AID 1224878); note: nearly all actives have a fitted effect of over 45% in size
In short: as §4

[9] = A CellTox Green Cytotoxicity Assay to monitor cytotoxicity in HepG2 cells - 40 hour (AID 1224879); note: nearly all actives have a fitted effect of over 40% in size
In short: as §4

[10] = qHTS RealTime-Glo MT Cell Viability Assay in HEK293 cells - 0 hour (AID 1224880)
In short: as §3

[11] = A CellTox Green Cytotoxicity Assay to monitor cytotoxicity in HEK293 cells - 32 hour (AID 1224881); note: nearly all actives have a fitted effect of over 40% in size
In short: as §1

[12] = A CellTox Green Cytotoxicity Assay to monitor cytotoxicity in HepG2 cells - 0 hour (AID 1224882); note: nearly all actives have a fitted effect of over 35% in size
In short: as §4

[13] = A CellTox Green Cytotoxicity Assay to monitor cytotoxicity in HepG2 cells - 32 hour (AID 1224883); note: nearly all actives have a fitted effect of over 50% in size
In short: as §4

[14] = A CellTox Green Cytotoxicity Assay to monitor cytotoxicity in HEK293 cells - 8 hour (AID 1224884); note: nearly all actives have a fitted effect of over 35% in size
In short: as §1

[15] = qHTS RealTime-Glo MT Cell Viability Assay in HepG2 cells - 16 hour (AID 1224885); note: nearly all actives have a fitted effect of over 50% in size
In short: as §5

[16] = qHTS RealTime-Glo MT Cell Viability Assay in HEK293 cells - 24 hour (AID 1224886)
In short: as §2

[17] = qHTS RealTime-Glo MT Cell Viability Assay in HEK293 cells - 8 hour (AID 1224887)
In short: as §3

[18] = A CellTox Green Cytotoxicity Assay to monitor cytotoxicity in HEK293 cells - 16 hour (AID 1224888); note: nearly all actives have a fitted effect of over 35% in size
In short: as §1

[19] = qHTS RealTime-Glo MT Cell Viability Assay in HepG2 cells - 0 hour (AID 1224889); note: nearly all actives have a fitted effect of over 50% in size
In short: as §5

[20] = A CellTox Green Cytotoxicity Assay to monitor cytotoxicity in HepG2 cells - 8 hour (AID 1224890); note: nearly all actives have a fitted effect of over 45% in size
In short: as §4
% is set by controls: 0 for no effect and ±100 for the full control effect.

CCCCN(CCCCO)N=O
inactive: Potency [1] | Potency [2] | Potency [3] | max response [4] 3.79% | Potency [5] | Potency [6] | Potency [7] | Potency [8] | Potency [9] | outcome [10] | Potency [11] | outcome [12] | Potency [13] | Potency [14] | Potency [15] | Potency [16] | Potency [17] | Potency [18] | Potency [19] | Potency [20]

CCCSP(=O)(OCC)Oc1ccc(Br)cc1Cl (configuration not stated)
inactive: Potency [1] | Potency [2] | Potency [3] | max response [4] -3.49% | Potency [5] | Potency [6] | Potency [7] | Potency [8] | Potency [9] | outcome [10] | Potency [11] | outcome [12] | Potency [13] | Potency [14] | Potency [15] | Potency [16] | Potency [17] | Potency [18] | Potency [19] | Potency [20]

COc1cc(OC)nc(Oc2cccc(Oc3nc(OC)cc(OC)n3)c2C(=O)O)n1
inactive: Potency [1] | Potency [2] | Potency [3] | max response [4] -0.579% | Potency [5] | Potency [6] | Potency [7] | Potency [8] | Potency [9] | outcome [10] | Potency [11] | outcome [12] | Potency [13] | Potency [14] | Potency [15] | Potency [16] | Potency [17] | Potency [18] | Potency [19] | Potency [20]

O=C(NCO)NCO
inactive: Potency [1] | Potency [2] | Potency [3] | max response [4] 2.7% | Potency [5] | Potency [6] | Potency [7] | Potency [8] | Potency [9] | outcome [10] | Potency [11] | outcome [12] | Potency [13] | Potency [14] | Potency [15] | Potency [16] | Potency [17] | Potency [18] | Potency [19] | Potency [20]

N#CCNCC#N
inactive: Potency [1] | Potency [2] | Potency [3] | max response [4] 3.83% | Potency [5] | Potency [6] | Potency [7] | Potency [8] | Potency [9] | outcome [10] | Potency [11] | outcome [12] | Potency [13] | Potency [14] | Potency [15] | Potency [16] | Potency [17] | Potency [18] | Potency [19] | Potency [20]

COc1cc(OC)nc(NC(=O)NS(=O)(=O)c2ncccc2OCC(F)(F)F)n1
inactive: Potency [1] | Potency [2] | Potency [3] | max response [4] 0.591% | Potency [5] | Potency [6] | Potency [7] | Potency [8] | Potency [9] | outcome [10] | Potency [11] | outcome [12] | Potency [13] | Potency [14] | Potency [15] | Potency [16] | Potency [17] | Potency [18] | Potency [19] | Potency [20]

CC(=O)[C@H]1CC[C@H]2[C@@H]3CC[C@H]4C[C@H](O)CC[C@]4(C)[C@H]3C(=O)C[C@]12C
inactive: Potency [1] | Potency [2] | Potency [3] | max response [4] -27.6% | Potency [5] | Potency [6] | Potency [7] | Potency [8] | Potency [9] | outcome [10] | Potency [11] | outcome [12] | Potency [13] | Potency [14] | Potency [15] | Potency [16] | Potency [17] | Potency [18] | Potency [19] | Potency [20]

COC(=O)COc1ccc(Cl)cc1Cl
inactive: Potency [1] | Potency [2] | Potency [3] | max response [4] 0.13% | Potency [5] | Potency [6] | Potency [7] | Potency [8] | Potency [9] | outcome [10] | Potency [11] | outcome [12] | Potency [13] | Potency [14] | Potency [15] | Potency [16] | Potency [17] | Potency [18] | Potency [19] | Potency [20]

CC1(C)COP(Oc2ccccc2)OC1
inactive: Potency [1] | Potency [2] | Potency [3] | max response [4] -1.45% | Potency [5] | Potency [6] | Potency [7] | Potency [8] | Potency [9] | outcome [10] | Potency [11] | outcome [12] | Potency [13] | Potency [14] | Potency [15] | Potency [16] | Potency [17] | Potency [18] | Potency [19] | Potency [20]

C=C(C)CN(CC)c1c([N+](=O)[O-])cc(C(F)(F)F)cc1[N+](=O)[O-]
inactive: Potency [1] | Potency [2] | Potency [3] | max response [4] 0.654% | Potency [5] | Potency [6] | Potency [7] | Potency [8] | Potency [9] | outcome [10] | Potency [11] | outcome [12] | Potency [13] | Potency [14] | Potency [15] | Potency [18] | Potency [19] | Potency [20]

CN/C(=N\[N+](=O)[O-])NCC1CCOC1 (configuration not stated)
inactive: Potency [1] | Potency [2] | Potency [3] | max response [4] 4.22% | Potency [5] | Potency [6] | Potency [7] | Potency [8] | Potency [9] | outcome [10] | Potency [11] | outcome [12] | Potency [13] | Potency [14] | Potency [17] | Potency [18] | Potency [19] | Potency [20]

CCC1(c2ccccc2)C(=O)N=C(O)NC1=O (configuration not stated)
inactive: Potency [1] | Potency [2] | Potency [3] | max response [4] 9.07% | Potency [5] | Potency [6] | Potency [7] | Potency [8] | Potency [9] | outcome [10] | Potency [11] | outcome [12] | Potency [13] | Potency [14] | Potency [15] | Potency [17] | Potency [18] | Potency [19] | Potency [20]

CC1CCC(=O)O1 (configuration not stated)
inactive: Potency [1] | Potency [2] | Potency [3] | max response [4] -22.6% | Potency [5] | Potency [6] | Potency [7] | Potency [8] | Potency [9] | outcome [10] | Potency [11] | outcome [12] | Potency [13] | Potency [14] | Potency [16] | Potency [17] | Potency [18] | Potency [19] | Potency [20]

ClCCCN1CCN(c2cccc(Cl)c2)CC1
inactive: Potency [1] | Potency [2] | Potency [3] | max response [4] -25.9% | Potency [5] | Potency [6] | Potency [7] | Potency [8] | Potency [9] | outcome [10] | Potency [11] | outcome [12] | Potency [13] | Potency [14] | Potency [17] | Potency [18] | Potency [19] | Potency [20]

— PubChem BioAssay (Tox21)
